# 12-LOX inh – blocks human arachidonate 12S-lipoxygenase; purified 12hLO, xylenol orange hydroperoxide absorbance; P18054; 580,000 tested, 1.1% active; Potency, µM (titrated, usually from 108 µM), inactives show at the highest dose activity change, negative = inhibition, actives largely listed as inhibitors; note: % is set by controls: 0 for no effect and ±100 for the full control effect
#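 Hydroperoxide product was detected by ferrous iron/xylenol orange as the 573 to 405 nm absorbance ratio. Arachidonic acid at 40 uM (final) was turned over for 30 min at room temperature by 150 nM human 12hLO, pH 7.0 Hepes buffer, after 15 min compound preincubation.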
# G9a inh – blocks human histone lysine methyltransferase G9a; Q96KQ7; G9a H3K9 monomethylation, AlphaScreen, 2 h; Potency, µM (top dose mostly 102 µM), inactives show at the highest dose activity, negative = inhibition, usual class: inhibitors; 350,000 tested, 8.8% active; AID 504332; note: % is set by controls: 0 for no effect and ±100 for the full control effect; nearly all actives have a fitted effect of over 75% in size
#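 AlphaScreen read-out: biotin-H3K9 peptide (500 nM) methylation by 20 nM enzyme with 20 uM SAM, 2 h at room temperature after 15 min compound preincubation; anti-monomethyl H3K9 antibody plus donor/acceptor beads, 10 min dark.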
# JMJD2A Tudor inh – blocks the human JMJD2A Tudor domain | O75164 | AlphaScreen JMJD2A-Tudor / H3K4me3 peptide binding | Potency, µM (top dose mostly 114 µM), for the others: at the top dose activity change, negative = inhibition, hits mostly inhibitors | 390,000 tested, 4.4% active | AID 504339; note: % is set by controls: 0 for no effect and ±100 for the full control effect; nearly all actives have a fitted effect of over 50% in size
# HP1b chromo inh – inhibitors of HP1-beta chromodomain binding to methylated histone tails; P83916; AlphaScreen HP1-beta / biotin-H3K9me3 peptide binding; Potency, µM (doses to about 114 µM), without a hit: top-dose activity change, negative = inhibition, most hits filed as inhibitors; 390,000 tested, 0.56% active; AID 540317; note: nearly all actives have a fitted effect of over 70% in size
#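 HP1-beta protein (50 nM final) preincubated 30 min at room temperature with biotinylated H3(1-18)K9me3 peptide (50 nM) in PBS pH 7.4, 0.01% Tween-20, then compound added for 30 min. AlphaScreen streptavidin donor/nickel chelate acceptor beads (10 ug/mL final), 30 min dark, luminescence read.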
# BAZ2B inh – inhibitors of human BAZ2B bromodomain. Q9UIF8. AlphaScreen BAZ2B-H3K14Ac peptide displacement. Potency, µM (titrated, usually from 114 µM), without a hit: at the highest dose activity change, negative = inhibition, most hits filed as inhibitors. 360,000 tested, 4.4% active. AID 504333; note: % is set by controls: 0 for no effect and ±100 for the full control effect; nearly all actives have a fitted effect of over 60% in size
#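 Complex of BAZ2B and biotin-H3K14Ac (50 nM apiece) forms over 30 min at RT, then faces library compounds up to 110 uM for another 30 min; AlphaScreen beads added, 20 min dark incubation, luminescence read.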
# Sfp inh – Sfp phosphopantetheinyl transferase inhibition | Q9F4F7 | Biochemical Sfp PPTase activity, qHTS | Potency, µM, for the others: largest response in the series, negative = inhibition, usual class: inhibitors | 310,000 tested, 3.5% active;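 note: the enzyme is Sfp with the accession as filed and its product quenches rhodamine fluorescence; 0% = enzyme reaction without inhibitor and -100% = no enzyme wells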
#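 Buffer: 50 mM Hepes-Na pH 7.6, 10 mM MgCl2, 0.01% Nonidet P-40, 0.01% BSA. Enzyme 15 nM, pre-exposed to compound 15 min; substrates then added and fluorescence change tracked over 30 min.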
# The depositor's hits bear a star; ? = inconclusive; . = no result given; ! = a repeat was not active; [ ] = dose if it differs, or a comment. Most compounds without a hit are left out; they make up all but 8.7% or so of the library. Calls come from the whole dose curve; as a rule, active = well fitted curve in the direction sought with a large enough effect; inconclusive = small, poorly fitted or top-dose-only effect, or another doubt; inactive = no such curve, though single readings can be large; an effect the other way counts as inactive or inconclusive. Potency is the fitted concentration of half-maximal effect.
SMILES,12-LOX inh,G9a inh,JMJD2A Tudor inh,HP1b chromo inh,BAZ2B inh,Sfp inh
N#Cc1c(SCC(=O)Nc2nc3ccccc3s2)sc2c(O)cc(=O)[nH]c12,?,?,8.91µM*,?,44.7µM*,.
COC(CNc1nc(Nc2ccc(F)cc2)c2cnn(-c3ccccc3)c2n1)OC,0.1%,.,.,.,.,.
CC(C)CCN1CCc2nc(C(C)C)nc(-c3ccc(Cl)cc3)c2CC1,15.2%[6.33 µM],.,.,.,.,.
O=C1/C(=C/c2ccc(-c3ccc(F)cc3)o2)Cc2ccccc21,17.8µM*,.,.,.,.,.
Cc1ccc(OCC(=O)Nc2nc(-c3ccccn3)cs2)c(C)c1,.,39.8µM*,-26.7%,-9.1%,2.7%,.
CCn1cc(CN2CC(Oc3ccc(-c4noc(-c5cccnc5)n4)cc3)C2)cn1,44.2%,.,.,.,.,.
CCCc1nc(C(=O)NCc2ccc(-n3ccnc3C)cc2)cs1,12.2%,.,.,.,.,.
CC1CCN(C(=O)CCc2ccc(Oc3cc([N+](=O)[O-])cc([N+](=O)[O-])c3)cc2)CC1,-25.7%,?,12.6µM*,44.7µM*,28.2µM*,?
O=C(CCSc1nc(-c2ccc3c(c2)OCO3)cc(C(F)(F)F)n1)NCc1ccco1,?,4.8%,0.0%,49.7%,-3.4%,39.8µM*
CCOc1ccc(-n2c(N)c(C(=O)NCc3cccnc3)sc2=S)cc1,?,?,-10.0%,-19.2%,-0.4%,?
CCOc1ccc(C(C)=O)cc1N1C(=O)C2C3C=CC(O3)C2C1=O (configuration not stated),.,?,20µM*,28.2µM*,?,7.94µM*
CCCCC1=CC2=CC(=O)C(C)(OC(=O)C3CCCC3)C(=O)C2=CO1 (configuration not stated),15.8µM*,?,79.4µM*,?,50.1µM*,70.8µM*!
Cc1cc(-c2nnc(SCC(=O)Nc3ccccn3)o2)no1,9.7%,41.1%[59 µM],?,18.7%,-11.8%,14.1%
N=c1n(CCN2CCCCC2)c2ccccc2n1CC(=O)c1ccc(Cl)c(Cl)c1,1.6%,.,-28.5%,0.9%,31.6µM*,35.5µM*
CCOC(=O)C(NC(=O)c1ccc(OC)cc1)(Nc1ccc(OC)cc1)C(F)(F)F (configuration not stated),8.9%,.,.,.,.,.
Cc1ccc(NCc2cc3cccc(C)c3[nH]c2=O)c(C)c1,129.4%,.,.,.,.,.
Oc1ccc(-n2cccc2/C=N/n2cnnc2)cc1,14.2%,?,-13.2%,13.4%,-38.0%,-2.1%
COc1ccccc1-c1nnc(SCC(=O)c2ccc(Cl)cc2)n1-c1ccccc1,-14.5%,-43.7%[59 µM],-25.7%,14.1%,-28.0%,.
Cc1cc(=O)[nH]c(N/N=C2/CCCC/C2=C\c2ccccc2)n1,-0.2%,44.7µM*,-4.4%[11.4 µM],-2.7%,2.8%,2.3%
S=c1[nH]c2ccccc2s1,28.2µM*!,11.2µM*,.,.,.,11.5%
Nc1ccc(O)c(-c2nc3ccccc3s2)c1,55.8%,14.1µM*,-16.2%,-2.2%,-28.1%,-5.6%
CC1=C(C(=O)OCc2ccccc2)C(/C=C/c2ccccc2)NC(=S)N1 (configuration not stated),17.8µM*,9.3%[59 µM],?,-3.6%,?,6.2%
COc1ccc(-c2cn3ccccc3n2)cc1,0.9%,1.9%,-26.0%,15.9%,-14.0%,12.4%
CCOC(=O)C1(C)NC(c2ccccc2F)C2C(=O)N(c3cccc(C(C)=O)c3)C(=O)C21 (configuration not stated),-9.2%,13.2%,35.5µM*,?,18.7%,6.7%
COc1ccc(S(=O)(=O)Nc2ccc(S(=O)(=O)N3CCOCC3)cc2)cc1C,0.0%,4.0%[59 µM],-14.5%,17.8%,-0.5%,8.2%
SMILES,12-LOX inh,G9a inh,JMJD2A Tudor inh,HP1b chromo inh,BAZ2B inh,Sfp inh
CCN1CCN(CCC(=O)Nc2cc(C)ccc2C)CC1,9.6%,4.8%,-10.3%,31.6%,-0.6%,17.5%
COc1ccc(OC)c(CC(=O)Nc2ccc3c(c2)CCC3)c1,-17.9%,25.6%,-21.6%,-6.6%,-6.3%,5.7%
CCNC(=S)N(Cc1ccco1)Cc1cc2cc3c(cc2[nH]c1=O)OCCO3,-0.5%,18.3%[59 µM],9.7%,27.1%,6.7%,-6.3%
Cn1c(=O)[nH]c(=O)c2c1nc(Br)n2C/C=N/NC(N)=S,?,7.0%,.,.,-0.2%,56.2µM*
Cc1nc(C)c(C(=O)NCC(=O)N2CCCCCNC(=O)CC2c2ccccc2)s1 (configuration not stated),1.2%,.,.,.,.,.
N#CC(Sc1ccccn1)c1ccc(Cl)cc1 (configuration not stated),-19.1%,7.94µM*,-6.0%[11.4 µM],12.9%,7.3%,28.2µM*
CCC(C)(C)n1nnnc1C(c1ccc2ncccc2c1)N1CCN(c2ccc(O)cc2)CC1 (configuration not stated),-20.1%,10µM*,14.1µM*,13.0%[57 µM],-32.9%,20µM*
O=C(COc1ccc(F)cc1)N1CCCCC1c1nc(CCOCC2CCCC2)no1 (configuration not stated),29.8%,.,.,.,.,.
CC(=O)C1=C(C)N(Cc2ccc(F)cc2)C(=S)NC1c1cccc(Cl)c1 (configuration not stated),44.7µM*,.,.,.,.,.
Cc1ccccc1-n1c(SCc2c(C)noc2C)nnc1-c1ccncc1,0.0%,-23.6%[12.7 µM],-3.0%,18.9%,8.5%,-1.2%
C(=N\Nc1nc2ccccc2[nH]1)/c1ccccn1,1.5%,60.0%[59 µM],?,26.8%,25.1µM*,23.2%
CN(C)c1ccc(N=Nc2ccccc2C(=O)OCC(=O)N2CCCC2)cc1,-5.3%,25.1µM*,56.2µM*,?,39.8µM*,-7.8%
Cc1ccc(C(=O)NC(=S)Nc2ccc3[nH]c(=O)[nH]c3c2)cc1,?,50.1µM*,?,11.9%,6.8%,-15.5%
COc1ccc(-c2noc(-c3ccc(N4C[C@H]5CC[C@H]4C5)nc3)n2)cc1,30.8%,.,.,.,.,.
CN(C)S(=O)(=O)c1cccc(NC(=S)Nc2cccc3cnccc23)c1,?,.,-35.2%,?,17.8%,2.51µM*
COC[C@@H]1CN(S(=O)(=O)c2ccccc2)C[C@H]1c1nc(C)no1,31.1%,.,.,.,.,.
O=C1CCC2(CNC(=O)c3ccoc3)CCC=C2N1 (configuration not stated),11.6%,.,.,.,.,.
CCSc1nnc(NC(=O)CSc2nccn2-c2cccc(C)c2C)s1,135.9%,?,25.1µM*,?,?,-8.9%
Cc1ccc(S(=O)(=O)CCc2nnc(NC(=O)c3ccccn3)s2)cc1,.,11.9%,11.2µM*,47.5%,3.16µM*,1.6%
CCOC(=O)c1c(NC(=O)CN2CCc3ccccc32)sc(C(C)=O)c1C,-32.5%,.,.,.,.,.
CC(CCc1ccccc1)NC(=O)COC(=O)c1cc(C(C)(C)C)cc(C(C)(C)C)c1 (configuration not stated),10.8%,.,.,.,.,.
C#CCOCCOCCOCCNc1nc(N2CCN(C(=O)C(Cc3ccc(O)cc3)n3cc(C(N)CC(C)C)nn3)CC2)nc(N2CCN(C(=O)C(Cc3cc4ccccc4[nH]3)n3cc(C(N)C(C)CC)nn3)CC2)n1 (configuration not stated),.,?,.,.,50.1µM*,-3.4%

# Compound activity deposited in PubChem BioAssay by National Center for Advancing Translational Sciences (NCATS).
